The experiment deals with HEK293 WT BDD-FVIII-Gluc. The experiment can be described thus: secreted FVIII-Gluc luciferase Z-score vs DMSO control; higher = more FVIII-Gluc secretion. The settings on record: 5 µM. The protocol: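 Natural plant-compound library (480 compounds, ST catalogue IDs) screened on HEK293 cells stably expressing WT BDD-FVIII-Gaussia luciferase fusion at 5 µM. Secreted Gluc activity in the medium is given as a Z-score relative to DMSO controls.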
For `CC(=O)OC1CCC2(C)C(=CCC3C2CC[C@]2(C)C(C(C)=O)CCC32)C1` (stereo not given in full), the “secreted FVIII-Gluc luciferase Z-score” value was found to be 0.0308.

`O=C(O)C1[C@H]2C[C@H]3c4[nH]c5ccccc5c4CCN3C[C@@H]2CC[C@@H]1O` (stereo not given in full): the “secreted FVIII-Gluc luciferase Z-score” value came to 0.257. Then `COc1ccc2c(C)cc(=O)oc2c1`, with 0.626. Then `Cc1c(-c2c(C)c(=O)c3c(C(C)C)c(=O)c(=O)c(C=O)c-3c2=O)c(O)c2c(C=O)c(O)c(O)c(C(C)C)c2c1O`, with -0.893; and `CC/C=C\C/C=C\C/C=C\CCCCCCCC(=O)O`, with 0.636. Next, `O=c1cc(-c2ccccc2)oc2cc(O[C@@H]3O[C@H](CO)[C@@H](O)[C@H](O)[C@H]3O)c(O)c(O)c12`: -0.188; `OC[C@H]1O[C@@H](n2cnc3c(NCc4ccco4)ncnc32)[C@H](O)[C@@H]1O`: -1.03. Take `Nc1nc2c(ncn2[C@@H]2O[C@H](COP(=O)(O)O)[C@@H](O)[C@H]2O)c(=O)[nH]1`: the “secreted FVIII-Gluc luciferase Z-score” value turned out to be 0.0522.

`CC1(C)[C@@H](O)CC[C@]2(C)[C@H]3C(=O)C=C4[C@@H]5C[C@@](C)(C(=O)O)CC[C@]5(C)CC[C@@]4(C)[C@]3(C)CC[C@@H]12`: the “secreted FVIII-Gluc luciferase Z-score” value was 0.00884. As to `COc1cc2c(cc1OC)C(=O)N(C)CC2`, the “secreted FVIII-Gluc luciferase Z-score” value worked out at 0.547. For `COc1ccc2cc1Oc1ccc(cc1)C[C@H]1c3cc(c(OC)cc3CCN1C)Oc1c(OC)c(OC)cc3c1[C@H](C2)N(C)CC3`, the “secreted FVIII-Gluc luciferase Z-score” value was determined as 0.132.

`O=c1ccc2cc3ccoc3cc2o1`: the “secreted FVIII-Gluc luciferase Z-score” value was -0.26. Next, `Cc1c(C)c2c(c(C)c1O)CC[C@@](C)(CCC[C@H](C)CCC[C@H](C)CCCC(C)C)O2`: 0.497. Next, `COc1cc2c(cc1OC)C(=O)Cc1ccc3c(c1CN(C)CC2)OCO3`: 0.000104; `NCC1OC(OC2C(CO)OC(OC3C(O)C(N)CC(N)C3OC3OC(CO)C(O)CC3N)C2O)C(N)C(O)C1OC1OC(CO)C(O)C(O)C1O` (stereo not given): 1.54; `Nc1ccccc1C(=O)CC(N)C(=O)O` (stereo not given): -1.11.

In the case of `C=C1C(=O)OC2C[C@@]3(C)CCCC(=C)[C@@H]3CC12` (stereo not given in full), the “secreted FVIII-Gluc luciferase Z-score” value was -0.82. Then `Nc1ccn(C2CC(O)C(COP(=O)(O)O)O2)c(=O)n1` (stereo not given), with 0.357.

With `COC1OC2COC(c3ccccc3)OC2C(O)C1O` (stereo not given), the “secreted FVIII-Gluc luciferase Z-score” value was -1.04. For the compound `C=C(C)[C@H]1CC=C(C)C(=O)C1`, the “secreted FVIII-Gluc luciferase Z-score” value worked out at 0.764. Next, `Nc1ncnc2c1ncn2[C@@H]1O[C@H](COP(=O)(O)OP(=O)(O)O)[C@@H](O)[C@H]1O`: 0.0418; `COc1ccc2oc(-c3cccc(OC)c3OC)cc(=O)c2c1`: 0.436.

For `NC(Cc1cnc[nH]1)C(=O)O` (stereo not given), the “secreted FVIII-Gluc luciferase Z-score” value came out at 0.443. Next, `NC(=O)NCCC[C@H](N)C(=O)O`: -0.102. Then `COC(=O)[C@H]1[C@H]2C[C@H]3c4[nH]c5ccccc5c4CCN3C[C@@H]2CC[C@@H]1O`, with -1.15. Turning to `N[C@@H](CSCC(=O)O)C(=O)O`, the “secreted FVIII-Gluc luciferase Z-score” value worked out at 0.103. Then `CCC(C)C(=O)O[C@H]1C[C@@H](C)C=C2C=C[C@H](C)[C@H](CC[C@@H]3C[C@@H](O)CC(=O)O3)[C@H]21` (stereo not given in full), with -0.369; and `C=CC1CN2CCC1CC2C(O)c1ccnc2ccc(OC)cc12` (stereo not given), with -0.00699; and `O=C1C=CC2=C3c4cc(O)c(O)cc4CC3(O)COC2=C1O` (stereo not given), with 0.729.

Consider `COc1ccc2c(OC)c3ccoc3nc2c1OC`, for which the “secreted FVIII-Gluc luciferase Z-score” value came out at 0.816. Next, `COc1cc2c(C)c3c4c(cc(OC)c(OC)c4c2cc1OC)CCN3C`: -1.2; `COc1cc2oc(=O)cc(C)c2cc1OC`: 0.58.

Consider `CCCCCCCCCCCC1=C(O)C(=O)C=C(O)C1=O`, for which the “secreted FVIII-Gluc luciferase Z-score” value is 0.529. Next, `Cc1c(C)c2c(c(C)c1OC(=O)CCC(=O)O)CC[C@@](C)(CCC[C@H](C)CCC[C@H](C)CCCC(C)C)O2`: 0.648; `NC(CC(=O)O)C(=O)O` (stereo not given): 0.487.

For `O=c1c(-c2ccc(O)cc2)coc2cc(O)cc(O)c12`, the “secreted FVIII-Gluc luciferase Z-score” value is -1.4. Next, `COc1ccccc1CC(Cc1nc2ccccc2[nH]1)c1nc2ccccc2[nH]1` (stereo not given): 0.163; `C=C1CC23C[C@@]1(O)CCC2C12C=CC(O)C(C)(C(=O)O1)C2[C@@H]3C(=O)O` (stereo not given in full): -0.216; `CC(C)[C@@H](C)/C=C/[C@@H](C)[C@H]1CC[C@H]2C3=CC=C4C[C@@H](O)CC[C@]4(C)[C@H]3CC[C@]12C`: 0.958. Then `Cc1cn([C@H]2C[C@H](O)[C@@H](CO)O2)c(=O)[nH]c1=O`, with 0.713.
